Source: PubChem BioAssay
Compounds with a hit are over-represented: about 2.9% of the library has one in this group of screens.
FBA Mtb inh – inhibitors of M. tuberculosis fructose-bisphosphate aldolase | 360,000 compounds, 2.3% hits | inhibition, % at 1 µM | purified M. tuberculosis FBA, fluorescence read-out | P9WQA3 | AID 588726; in the data active = inhibition above about 27%
Target sequence (P9WQA3 whole entry, looked up): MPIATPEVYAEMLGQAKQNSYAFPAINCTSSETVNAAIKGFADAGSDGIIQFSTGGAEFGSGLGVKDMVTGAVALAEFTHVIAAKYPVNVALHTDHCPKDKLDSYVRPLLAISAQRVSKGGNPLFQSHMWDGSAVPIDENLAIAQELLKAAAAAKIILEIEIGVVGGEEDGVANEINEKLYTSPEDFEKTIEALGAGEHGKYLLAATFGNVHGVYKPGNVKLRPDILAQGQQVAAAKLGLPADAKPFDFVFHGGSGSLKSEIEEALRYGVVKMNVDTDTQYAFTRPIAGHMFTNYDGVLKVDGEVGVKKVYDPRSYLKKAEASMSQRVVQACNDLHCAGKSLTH
Mtb hypoxia rep – Mtb hypoxia fluorescent reporter inhibition | fluorescence inhibition, % (test concentration not listed) | AID 1159583 | 300,000 compounds, 0.1% hits | M. tuberculosis hypoxia-regulated fluorescent reporter, fluorescence; in the data active = fluorescence inhibition mostly above about 23%, no sharp cut-off; inactive = mostly below about 17%
GDH-TPI inh – GDH-TPI coupled enzyme inhibition counter-screen | GDH-TPI coupled enzyme counterscreen, NADH absorbance | inhibition, % at 4.8 µM | 360,000 compounds, 1.2% hits; in the data active = inhibition above about 30%
FadD28 FP inh – M. tuberculosis FadD28 bisubstrate binding inhibition; inhibition, % at 12.5 µM; FadD28 bisubstrate probe binding, fluorescence polarization; 360,000 compounds, 0.22% hits; AID 588549; in the data active = inhibition above about 8.5%, passing the limit was not always enough
Mtb BioA inh – BioA (M. tuberculosis) enzyme inhibition. purified M. tuberculosis BioA enzyme, plate reader. 360,000 compounds, 0.096% hits. inhibition, % at 9.99 µM; in the data active = inhibition above about 40%
A number is an active result; n = inactive; x = no result shown; + = active, no number.

SMILES | FBA Mtb inh | Mtb hypoxia rep | GDH-TPI inh | FadD28 FP inh | Mtb BioA inh
COc1ccc(/C=N/NC(=O)c2ccco2)cc1OCc1ccccc1 | n | x | 39.5 | n | x
O=C1NN(c2ccc(Cl)cc2)C(=O)/C1=C\c1ccc(-c2cccc(C(=O)O)c2)o1 | n | n | n | 23 | x
Cc1cccc(NC(=S)NN=Cc2cccc(O)c2)c1C | x | n | x | x | x
COC(=O)c1ccc(COc2ccc(/C=N/Nc3cccc(C(=O)O)c3)cc2)cc1 | n | x | n | 11 | x
CCc1cc2c(CN3CCN(CCO)CC3)cc(=O)oc2cc1O | 186.5 | n | n | n | x
Cc1nc2sc(C(c3ccco3)N3CCN(c4ccccc4F)CC3)c(O)n2n1 (stereo not drawn) | n | n | n | n | n
CCn1c(SCC(=O)Nc2ccccc2C)nc2nc3c(cc2c1=O)COC(C)(C)C3 | n | n | n | n | x
O=C(c1cc(S(=O)(=O)N2CCOCC2)c(Cl)cc1Cl)N1CCN(S(=O)(=O)c2cccc(F)c2)CC1 | n | n | n | n | n
Cc1ccc(-c2nc3cc(Cl)ccc3o2)cc1 | n | n | n | n | n
COc1ccccc1-c1c(C)oc2c(CN3CCCC(C)C3)c(O)ccc2c1=O (stereo not drawn) | + | n | n | x | n
O=C(ON=C1C(=O)N(c2ccccc2)c2ccccc21)C1CC1 | x | n | x | x | x
O=C(C[C@@H]1C[C@@H]2c3cc(NC(=O)Nc4ccccc4F)ccc3O[C@@H]2[C@H](CO)O1)NCC1CC1 | x | x | x | x | n
COC(=O)C(CC#Cc1ccc2c(c1)[C@]1(C(=O)N2)[C@H](C(=O)N2CCN(c3ncccn3)CC2)[C@H]2C(=O)O[C@H](c3ccccc3)[C@H](c3ccccc3)N2[C@@H]1c1ccc(O)cc1)C(=O)OC | x | x | x | x | n
Cc1cccc(-n2c(C)cc(/C=N/NC(=O)c3ccc(CN4CCOCC4)cc3)c2C)c1 | n | x | 45 | n | x
Cc1ccc(N=Cc2c(O)n(C)c(=O)n(C)c2=O)cc1 | n | n | 35 | n | n
O=C1NC(=S)S/C1=C\c1cc(Cl)cc(Cl)c1O | n | n | n | 33 | n
Cc1cc(C)n2nc(-c3ccco3)nc2n1 | 124 | n | n | n | x
Cc1nc2c(C#N)cnn2c2c1CCN(Cc1ccccc1)N2C | n | n | 44 | n | n
O=S(=O)(N[C@H]1CC[C@@H](CCn2cc(Cc3ccccc3)nn2)O[C@H]1CO)c1ccccc1F | x | x | x | x | n
CCC1(CC)Cc2ccccc2-c2nc(NCCO)[nH]c(=O)c21 | 168.5 | n | n | n | n
Cc1noc(C)c1NC(=O)Nc1ccc2c(c1)C(=O)N([C@H](C)CO)C[C@@H](C)[C@@H](CN(C)Cc1ccc(Oc3ccccc3)cc1)O2 | x | x | x | x | n
O=C(Nc1nccs1)C1CCCN1/C=C/C(=O)C(F)(F)F (stereo not drawn) | n | n | 35 | n | n
Cc1nn(Cc2ccc(Cl)cc2)c(Cl)c1C=NNC(=O)CNc1ccccc1F | x | n | x | x | x
COc1ccccc1/C=C/C=N/NC(=O)Cc1cccs1 | n | x | 32 | n | n
Cc1ccc(OCCn2c(C)c(C=Nn3cnnc3)c3ccccc32)cc1 | x | n | x | x | x
SMILES | FBA Mtb inh | Mtb hypoxia rep | GDH-TPI inh | FadD28 FP inh | Mtb BioA inh
C=CCNC(=O)c1cn(CC)c2cc(N3CCN(C(=O)c4ccco4)CC3)c(F)cc2c1=O | 97 | n | n | n | n
O=C(Nc1cccc(-c2csc(Nc3ccc(Cl)cc3)n2)c1)c1cc([N+](=O)[O-])cc(C(F)(F)F)c1 | n | n | 41 | n | n
CCCn1c(=N)c(C(=O)NC2CCCC2)cc2c(=O)n3cccc(C)c3nc21 | + | n | n | n | n
Cn1c(/C(C#N)=C/c2ccc(O)cc2)nc2ccccc21 | n | n | 36 | n | n
O=C(N[C@H]1CC[C@H](CCn2cc(-c3cccnc3)nn2)O[C@H]1CO)c1ccccc1F | x | x | x | x | n
CC(=O)N1[C@@H]2c3ccc(C4=CCCCC4)c(=O)n3C[C@H]1[C@H](CO)[C@H]2C(=O)NCc1cc(F)cc(F)c1 | x | x | x | x | n
C=CCn1c(O)c(N=NC(=O)CNC(=O)/C=C/c2ccc(OC)cc2)c2ccccc21 | n | n | 38 | n | n
CCOc1cc(C=NNc2cc(C)nc(-n3nc(C)cc3C)n2)ccc1O | x | 39 | x | x | x
COc1cc(/C=C(/C#N)c2ccc(F)cc2)ccc1OCc1ccc(C(=O)O)o1 | n | n | 45.5 | n | n
COc1ccc(NC(=O)Nc2ccc3c(c2)CC(=O)N([C@@H](C)CO)C[C@@H](C)[C@H](CN(C)C(=O)Nc2cccc4ccccc24)O3)cc1 | x | x | x | x | n
COc1ccc(/C=C2/C(=O)N(Cc3ccco3)C(=O)N(C(C)C)C2=O)cc1 | n | n | n | 9.5 | x
O=c1cc2oc3cc(O)c(O)cc3c(-c3ccccc3O)c-2cc1O | n | n | n | 81 | x
Cc1ccc(-n2c(C)nc3ccccc3c2=O)c(C)c1 | n | n | n | n | n
CCOc1cc(/C=N/n2c(C)nnc2C)ccc1O | n | x | 40 | n | n
COc1cc(-c2nnco2)cc(OC)c1OC | x | n | x | x | x
Cc1cc(=O)oc2cc(OCCCN3C(=O)c4ccccc4C3=O)ccc12 | n | x | n | n | n
O=C(C[C@H]1CC[C@@H](NC(=O)C2CCC2)[C@@H](CO)O1)NCC1CC1 | x | x | x | x | n
Cc1ccccc1CC(=O)Nc1ccc2c(c1)c(=O)n(C)n2-c1cccs1 | n | x | n | n | n
O=C(/C=C\Nc1ccccn1)c1ccc(Cl)cc1 | n | n | 31 | n | n
C=CCOc1ccc(/C=C2\SC(=S)N(C(C(=O)O)c3ccccc3)C2=O)cc1 (stereo not drawn) | n | n | n | 14 | x
COCc1cc(C=NNC(=O)Cc2ccc(Cl)cc2)ccc1OC | x | n | x | x | x
CC1(C)CCCN(C(=O)c2coc(=O)c(Br)c2)C1 | 51.2 | x | n | n | n
COc1ccc(-c2cc(=NCCC(=O)O)c3cc(C)ccc3o2)cc1 | + | n | n | n | n
CN1CCN(Cc2cc(=O)oc3cc4c(cc23)CCC4)CC1 | n | n | n | n | n
CN(C)Cc1cn(CC[C@@H]2CC[C@H](NC(=O)Nc3ccccc3F)[C@@H](CO)O2)nn1 | x | x | x | x | n
SMILES | FBA Mtb inh | Mtb hypoxia rep | GDH-TPI inh | FadD28 FP inh | Mtb BioA inh
Cn1cccc1-c1cc(C(=O)NN=Cc2ccc([N+](=O)[O-])cc2)[nH]n1 | x | n | x | x | x
CCOC(=O)/C(C#N)=C/Nc1ccccc1OC | n | n | 44 | n | n
C[C@H](O)C#Cc1cnc2c(c1)C(=O)N([C@H](C)CO)C[C@H](C)[C@H](CN(C)CC1CC1)O2 | x | x | x | x | n
CCN(CC)c1ccc2cc(NC(=O)CCC(=O)O)c(=O)oc2c1 | 31.4 | n | n | n | x
CC(=O)c1ccc(NC(=O)c2ccc([N+](=O)[O-])o2)cc1 | n | 73 | n | n | n
O=C1CCCC/C1=C\Nc1ccc(S(=O)(=O)Nc2cnc3ccccc3n2)cc1 | n | n | 37.5 | n | n
Nc1nc(NCCO)nc(NCC2CCCO2)c1[N+](=O)[O-] (stereo not drawn) | n | n | 37.4 | n | n
COc1ccc(NC(=O)Nc2ccc3c(c2)C(=O)N([C@H](C)CO)C[C@H](C)[C@@H](CN(C)CC2CCCCC2)OCCCC[C@H](C)O3)cc1 | x | x | x | x | n
Cc1oc2c(CN3CCCCC3)c(O)ccc2c(=O)c1-c1ccc(Cl)cc1 | 113 | n | n | x | n
Nc1c2c(nc3ccccc13)CCN(Cc1ccccc1)C2 | n | n | n | n | n
Cc1cccn2c(=O)c3cc(C(=O)NC4CCCC4)c(=N)n(C4CCCC4)c3nc12 | + | x | n | n | n
